Records with an inconclusive call do not appear. Activity calls are given as the source filed them. Rule for the calls: active = hit-call score of the fitted dose curve at least 0.9, where 1 is the maximum; inconclusive = response in the unintended direction; inactive = score below 0.9.
Target: Ratio of Nucleoli Translocation and Cytoplasm, AR (gene 367) (UniProt P10275)
Assay: UPITT_HCI_U2OS_AR_TIF2_Nucleoli_Cytoplasm_Ratio_Antagonist: University of Pittsburgh U2OS Androgen Receptor-Transcriptional Intermediary Factor 2 (AR-TIF2) Antagonism High Content Imaging Assay for Ratio of Nucleoli Translocation and Cytoplasm (AID 2283999);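 note: antagonists lower the DHT-driven ratio of nucleolar to cytoplasmic red signal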
From the text: UPITT_AR_TIF2_PPIB is a cell-based, high-content imaging assay that uses U2OS, a human osteosarcoma cell line, expressing a human androgen receptor fused to red fluorescent protein and the coactivator TIF2 fused to green fluorescent protein. UPITT_HCI_U2OS_AR_TIF2_Nucleoli_Cytoplasm_Ratio_Antagonist is one of four assay components measured from the UPITT_AR_TIF2_PPIB assay. It is designed to make measurements of the ratio of red fluorescence localized in the nucleolar region of the cell nucleus to red fluorescence localized in the cytoplasm as detected with high-content fluorescent imaging.Data from the assay component UPITT_HCI_U2OS_AR_TIF2_Nucleoli_Cytoplasm_Ratio_Antagonist was analyzed into 1 assay endpoint. This assay endpoint, UPITT_HCI_U2OS_AR_TIF2_Nucleoli_Cytoplasm_Ratio_Antagonist, was analyzed in the positive analysis fitting direction relative to DHT as the baseline of activity. Using a type of binding reporter, measures of receptor for loss-of-signal activity can be used to understand the binding at the pathway-level as it relates to the gene AR.
Daughter plates containing 2 uL of 10 mM compounds in DMSO were prepared and replicated from the 384-well Library of Pharmacologically Active Compounds (LOPAC) master plates using the Bravo outfitted with a 384-well transfer head. Aluminum adhesive plate seals were applied with an Abgene Seal-IT 100 (Rochester, NY) plate sealer, and the plates were stored at -20 C in a Matrical MatriMinistore (Spokane, WA) automated compound storage and retrieval system. For screening, LOPAC daughter plates were withdrawn from -20C storage, thawed to ambient temperature, centrifuged 1-2 min at 50 g, and the plate seals were removed before the transfer of 98 uL of serum-free tissue culture medium (SFM) into wells using the BioTek Microflo liquid handler (BioTek, Winooski, VT) to generate a 200 uM intermediate stock concentration of library compounds (2.0% DMSO). The diluted compounds were mixed by repeated aspiration and dispensation using a 384-well P30 dispensing head on the Evolution P3 (EP3) liquid handling platform (PerkinElmer, Waltham, MA) and then 5 uL of diluted compounds was transferred to the wells of assay plates. In the LOPAC screen, compounds were individually tested at a final concentration of 20 uM (0.2% DMSO). After the diluted compounds had been transferred from the daughter plates to the primary HCS assay plates, aluminum adhesive plate seals were applied and the diluted daughter plates were stored frozen at -20C. To confirm active compounds identified in the primary screen, we withdrew the LOPAC daughter plates containing the 200 uM intermediate concentration of library compounds (2.0% DMSO) from -20C storage, thawed them to ambient temperature, centrifuged them for 1-2 min at 50 g, and removed the plate seals. A work list was generated to direct the Multiprobe Janus liquid handling platform (PerkinElmer) to cherry pick 75 uL from the wells of the diluted daughter plates that were flagged active in the primary screen and to reformat these into a 384-well plate hit confirmation daughter plate. Five microliters of primary HCS active compounds was then transferred into triplicate wells of assay plates using a 384-well P30 dispensing head on the Evolution P3 (EP3) liquid handling platform (PerkinElmer). […] Daughter plates containing 2 uL of the serially diluted compounds in DMSO were prepared and replicated from the 384-well serial dilution master plates using the Bravo outfitted with a 384-well transfer head. Aluminum adhesive plate seals were applied and plates were stored at -20C. For testing in the bioassays, daughter plates were withdrawn from -20C storage, thawed to ambient temperature, centrifuged for 1-2 min at 50 g, and the plate seals were removed before the transfer of 38 uL of SFM into wells using the BioTek Microflo liquid handler (BioTek) to generate an intermediate stock concentration of library compounds ranging from 1.95 to 500 uM (5.0% DMSO). […]

Sequence of Ratio of Nucleoli Translocation and Cytoplasm, AR (gene 367) (P10275 whole entry, looked up): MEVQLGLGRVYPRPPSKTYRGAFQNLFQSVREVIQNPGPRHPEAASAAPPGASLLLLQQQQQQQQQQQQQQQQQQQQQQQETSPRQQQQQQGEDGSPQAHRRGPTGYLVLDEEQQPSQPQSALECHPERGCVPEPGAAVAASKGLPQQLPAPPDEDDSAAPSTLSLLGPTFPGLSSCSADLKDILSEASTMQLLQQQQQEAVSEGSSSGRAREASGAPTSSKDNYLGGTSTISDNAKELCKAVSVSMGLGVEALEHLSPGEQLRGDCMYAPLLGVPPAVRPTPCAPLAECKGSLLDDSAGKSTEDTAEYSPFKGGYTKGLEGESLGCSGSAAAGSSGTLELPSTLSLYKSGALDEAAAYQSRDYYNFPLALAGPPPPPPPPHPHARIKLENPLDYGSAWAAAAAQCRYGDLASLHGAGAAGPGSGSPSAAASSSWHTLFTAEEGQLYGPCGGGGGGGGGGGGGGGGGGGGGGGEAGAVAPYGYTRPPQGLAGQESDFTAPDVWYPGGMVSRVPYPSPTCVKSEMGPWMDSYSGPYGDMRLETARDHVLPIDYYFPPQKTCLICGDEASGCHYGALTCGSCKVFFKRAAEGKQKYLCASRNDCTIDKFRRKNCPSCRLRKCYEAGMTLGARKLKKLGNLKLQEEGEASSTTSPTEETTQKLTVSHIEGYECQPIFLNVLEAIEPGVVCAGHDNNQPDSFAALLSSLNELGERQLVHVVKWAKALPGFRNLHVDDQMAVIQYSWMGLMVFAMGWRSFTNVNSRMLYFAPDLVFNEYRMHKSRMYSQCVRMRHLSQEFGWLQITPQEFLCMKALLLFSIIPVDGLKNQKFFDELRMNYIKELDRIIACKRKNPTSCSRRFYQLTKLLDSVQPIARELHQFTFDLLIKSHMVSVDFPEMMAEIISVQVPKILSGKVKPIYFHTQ

Row | SMILES | AC50 | outcome
1 | CCc1cc(Cc2cc(CC)cc(C(C)(C)C)c2O)c(O)c(C(C)(C)C)c1 | 50 µM (active) | 
2 | CCCCCCCCC=CCCCCCCCC1=NCCN1CCO |  | inactive
3 | CC1CCC(C(C)C)C(O)C1 (centres undefined) |  | inactive
4 | BrCc1cccc(Oc2ccccc2)c1 |  | inactive
5 | CCCCC1CCC(O)CC1 (centres undefined) |  | inactive
6 | CCOC(=O)[C@@H](C)Oc1ccc(Oc2nc3ccc(Cl)cc3o2)cc1 |  | inactive
7 | CC(=O)C1(C)CC2=C(CCCC2(C)C)CC1C (centres undefined) |  | inactive
8 | Cc1ccc(S(=O)(=O)Oc2ccc(N=Nc3ccc(-c4ccc(N=Nc5c(O)ccc6cc(S(=O)(=O)O)cc(S(=O)(=O)O)c56)c(C)c4)cc3C)cc2)cc1 |  | inactive
9 | CC(C=O)Cc1ccc(C(C)(C)C)cc1 (centres undefined) |  | inactive
10 | C[C@H]1O[C@@H](O[C@H]2[C@@H](O)C[C@H](O[C@H]3[C@@H](O)C[C@H](O[C@H]4CC[C@@]5(C)[C@H](CC[C@@H]6[C@@H]5C[C@@H](O)[C@]5(C)[C@@H](C7=CC(=O)OC7)CC[C@]65O)C4)O[C@@H]3C)O[C@@H]2C)C[C@H](O)[C@@H]1O |  | inactive
11 | CC(C)CCCCCCc1ccc(OCCOCCO)cc1 |  | inactive
12 | Nc1ccc(N)c2c1C(=O)c1ccccc1C2=O |  | inactive
13 | CC(=O)O[C@H]1C[C@@H]2CC[C@@]1(C)C2(C)C |  | inactive
14 | OCc1cccc(Oc2ccccc2)c1 |  | inactive

From PubChem BioAssay (EPA / NIEHS)
